From PubChem
VP16 counter = VP16 counterscreen qHTS for inhibitors of ROR gamma transcriptional activity; Drosophila S2 Gal4-VP16 UAS-luciferase, luminescence, 20 h; Potency, µM (top dose mostly 53.6 µM), for the others: at the top dose activity, negative = inhibition, hits mostly inhibitors; 310,000 tested, 3.5% active;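 note: Gal4-VP16 expression switched on by copper sulfate through the metallothionein promoter; nearly all actives have a fitted effect of over 50% in size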
RORgamma inh = qHTS for inhibitors of ROR gamma transcriptional activity; Nuclear receptor ROR-gamma (Mus musculus), P51450; Drosophila S2 Gal4-RORgamma UAS-luciferase reporter, 20 h; Potency, µM (top dose mostly 53.6 µM), for inactives: at the top dose activity change, negative = inhibition, hits mostly inhibitors; 310,000 tested, 5.4% active; note: nearly all actives have a fitted effect of over 60% in size
Target sequence (P51450 whole entry, looked up, the tested form may be a part): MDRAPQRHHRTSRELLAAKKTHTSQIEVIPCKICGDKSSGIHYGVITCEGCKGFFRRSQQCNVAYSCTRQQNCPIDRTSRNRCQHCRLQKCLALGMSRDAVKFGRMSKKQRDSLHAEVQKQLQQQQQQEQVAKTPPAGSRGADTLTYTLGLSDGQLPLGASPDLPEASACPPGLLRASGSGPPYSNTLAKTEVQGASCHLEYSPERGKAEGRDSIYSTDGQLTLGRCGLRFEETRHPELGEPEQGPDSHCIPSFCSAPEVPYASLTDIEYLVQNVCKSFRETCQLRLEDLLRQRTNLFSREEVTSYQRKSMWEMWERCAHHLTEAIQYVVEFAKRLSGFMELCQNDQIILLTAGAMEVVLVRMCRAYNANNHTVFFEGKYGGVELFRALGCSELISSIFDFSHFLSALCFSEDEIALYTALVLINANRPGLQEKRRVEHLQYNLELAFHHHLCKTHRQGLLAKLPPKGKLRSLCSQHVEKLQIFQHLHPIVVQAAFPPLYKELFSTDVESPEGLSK
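In this cell-based reporter format, copper sulfate (700 uM final) drives Gal4–ROR gamma fusion expression from a metallothionein promoter in Drosophila Schneider cells; compounds preincubated 1 hr, reporter read after 20 hr at ambient temperature.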
Luc counter = Counterscreen for Luciferase (Kinase-Glo TM) Inhibition; Luciferin 4-monooxygenase (Photuris pensylvanica), Q27757; Kinase-Glo luciferase, ATP luminescence, 8 min; Potency, µM (top dose mostly 38.3 µM), inactives show at the top dose activity change, negative = inhibition, usual class: inhibitors; 200,000 tested, 0.28% active; AID 1379, 2008; note: nearly all actives have a fitted effect of over 60% in size
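Light output from Kinase-Glo luciferase with luciferin and 10 uM ATP in 50 mM imidazole pH 7.2, KCl, MgCl2, Tween 20, BSA; compound pin-delivered, 8-min ambient incubation, then luminescence read.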
Starred values were filed as active, the others as inactive; [ ] = dose if it differs, or a comment. A selection: hits, their analogues and other compounds. The true share with any hit is near 6.2%. Calls come from the whole dose curve; as a rule, active = well fitted curve in the direction sought with a large enough effect; inconclusive = small, poorly fitted or top-dose-only effect, or another doubt; inactive = no such curve, though single readings can be large; an effect the other way counts as inactive or inconclusive. % is set by controls: 0 for no effect and ±100 for the full control effect; potency is the fitted concentration of half-maximal effect.

`COc1ccc(C(=O)Nc2cccc(-c3nnc(-c4ccco4)o3)c2)cc1` gave VP16 counter inconclusive, RORgamma inh inconclusive and Luc counter 21%.
For CC(=O)C[C@H](O)[C@@H](NC(=O)OC(C)(C)C)C(C)C the results were VP16 counter -4%[10 µM] and RORgamma inh -3%[10 µM].
Screening O=C(Nc1ccc(Br)cc1)C1CCCC1 returned VP16 counter 1% and RORgamma inh -21%.
Screening Cc1cc(Br)ccc1NC(=S)Nc1cccc([N+](=O)[O-])c1 returned VP16 counter inconclusive and RORgamma inh 11µM*.
For COc1ccc2oc(=O)c(C(=O)NC(C)c3ccccc3)cc2c1 (stereo not drawn) the results were VP16 counter 4% and RORgamma inh -22%.
Screening COc1ccc(/C=C/C(=O)OCC(=O)NCc2ccco2)cc1OC returned VP16 counter -3%, RORgamma inh 21% and Luc counter 0%.
CC(=O)OCC1OC(C#Cc2ccc(Br)cc2)C=CC1OC(C)=O (stereo not drawn) was read as VP16 counter 3%[10 µM] and RORgamma inh 2%[10 µM].
COc1ccc2nc(Nc3ccc4c(c3)OCO4)sc2c1 was read as VP16 counter inconclusive, RORgamma inh -12% and Luc counter -7%.
CC(=O)NC(=S)Nc1sc2c(c1C#N)CCCCC2 was read as VP16 counter 8.9µM* and RORgamma inh 11µM*.
Screening Brc1ccc(-c2cnco2)cc1 returned VP16 counter -6%, RORgamma inh -27% and Luc counter -7%.
Cc1ccc(C#N)c(SCc2ccccc2F)n1 was read as VP16 counter 9% and RORgamma inh 8%.
Cc1noc(C)c1CSc1nnc2sc3ccccc3n12 was read as VP16 counter -6%, RORgamma inh -17% and Luc counter -7%.
For CC1=CC2=C(OC1N(C)C)c1cccc3cccc(c13)C2=O (stereo not drawn) the results were VP16 counter inconclusive, RORgamma inh 8.9µM* and Luc counter -6%.
O=C1c2cccc3cccc(c23)C(=O)N1Cc1cccnc1 was read as VP16 counter 12% and RORgamma inh 2%.
Screening Cn1c2ccccc2c2cc(/C=N/NC(=O)c3ccc(N)cc3)ccc21 returned VP16 counter -19% and RORgamma inh -3%.
Screening O=C(NCc1ccccc1)NCc1cccs1 returned VP16 counter 4%, RORgamma inh 17% and Luc counter 3%.
Screening CC(=O)N(C)c1ccc(NS(=O)(=O)c2cc(Cl)ccc2Cl)cc1 returned VP16 counter 16%, RORgamma inh -40% and Luc counter 1%.
`COc1ccccc1CN1CCCC2(CCN(C(=O)c3cc(C(F)(F)F)cc(C(F)(F)F)c3)CC2)C1` gave VP16 counter -2%, RORgamma inh 5% and Luc counter -2%.
CCCCN(CCCC)C(=O)c1ccccc1NC(=O)CN1C(=O)c2ccccc2C1=O was read as VP16 counter -2%, RORgamma inh -10% and Luc counter 1%.
Screening CCn1c(-c2csc3ccccc23)n[nH]c1=S returned VP16 counter 6.3µM*, RORgamma inh 6.3µM* and Luc counter -4%.
Screening CCc1nc(N(CC)CC)c2oc3ccccc3c2n1 returned VP16 counter inconclusive, RORgamma inh 14µM* and Luc counter 1%.
`Cc1ccccc1NC(=S)NC(C)C(c1cccs1)N1CCOCC1` (stereo not drawn) gave VP16 counter 22µM*, RORgamma inh 2.8µM* and Luc counter 0%.
COc1ccc(-n2c(C)cc(/C=N/Nc3nnc(C)n3N)c2C)cc1 was read as VP16 counter inconclusive, RORgamma inh inconclusive and Luc counter 2%.
COc1ccc(Cl)cc1NC(=S)Nc1ccc(Cl)cn1 was read as VP16 counter inconclusive, RORgamma inh 1.3µM* and Luc counter 0%.
For O=C(Nc1nccs1)c1cn2ccccc2n1 the results were VP16 counter 7.1µM* and RORgamma inh 2µM*.
`O=C(CCN1CCN(S(=O)(=O)c2cccc([N+](=O)[O-])c2)CC1)Nc1ccccc1F` gave VP16 counter -9% and RORgamma inh 0%.
For COc1ccc(S(=O)(=O)Nc2ccccc2C(=O)NCc2cccnc2)cc1 the results were VP16 counter 15% and RORgamma inh 10%.
`C/C(=N\NC(=O)CC1N=C(Cc2ccccc2)NNC1=O)c1ccc(Br)cc1` (stereo not drawn) gave VP16 counter -10% and RORgamma inh -5%.
Cn1c(SCC(=O)Nc2ccc(Cl)cn2)nnc1C1CC1 was read as VP16 counter 4% and RORgamma inh 31%.
Screening CC(=O)Nc1ccc(NC(=O)C(C)OC(=O)CSc2ccc(Br)cc2C)cc1 (stereo not drawn) returned VP16 counter -10% and RORgamma inh -40%.
For COc1ccc(N2C(=S)N=C(Nc3ccccc3)C23CCCCC3)cc1 the results were VP16 counter -5%, RORgamma inh inconclusive and Luc counter 0%.
Screening CC1CCN(C(=O)c2ccc(Br)c(S(=O)(=O)N3CCOCC3)c2)CC1 returned VP16 counter -7% and RORgamma inh 1%.
CCOc1c2ccc(C(=O)NCC34CC5CC(CC(C5)C3)C4)cc2nn1CC was read as VP16 counter 11µM*, RORgamma inh inconclusive and Luc counter 5%.
For CC(=O)O[C@@H]1C(CO[Si](C)(C)C(C)(C)C)=C(Br)C(=O)[C@@H]2O[C@]12C the results were VP16 counter inconclusive, RORgamma inh inconclusive and Luc counter -2%.
`CCCCCCCCCCCCCCNCCO` gave VP16 counter 0% and RORgamma inh 13%.
For Cc1oc(=O)c(NC(=O)c2ccc(Cl)cc2)cc1C(=O)c1ccccc1 the results were VP16 counter -12%, RORgamma inh 16% and Luc counter 0%.
O=C(NC(=S)NCCC1=CCCCC1)c1ccc(Br)o1 was read as VP16 counter inconclusive, RORgamma inh 4.5µM* and Luc counter 2%.
CCCC(C(=O)NCC1CCCO1)N(Cc1ccccc1)C(=O)CNS(=O)(=O)c1ccccc1 (stereo not drawn) was read as VP16 counter -6% and RORgamma inh 33%.
CCOc1c2ccc(C(=O)NCc3ccco3)cc2nn1CC was read as VP16 counter 0%, RORgamma inh -2% and Luc counter -10%.
